GALK inhibitor: qHTS Assay for Inhibitors of Human Galactokinase (GALK). Potency, µM (top dose mostly 57.5 µM), usual class: inhibitors. Purified GALK, Kinase-Glo residual ATP luminescence. P51570. actives 0.007% (n = 270,000). AID 1868, 2009
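5 nM enzyme, 35 uM ATP, 100 uM galactose, 20 mM HEPES pH8.0, 5 mM MgCl2; 1 h RT; residual ATP by Kinase-Glo Plus luminescence, qHTS format.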
rTrxR1 inhibitor: qHTS Assay for Inhibitors of Mammalian Selenoprotein Thioredoxin Reductase 1 (TrxR1): qHTS. Thioredoxin reductase 1, cytoplasmic (Rattus norvegicus), O89049. recombinant rTrxR1, NADPH fluorescence consumption, selenite substrate. Potency, µM (highest dose often 114 µM), hits mostly inhibitors. actives 1% (n = 390,000); note: nearly all actives have a fitted effect of over 65% in size
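Rat TrxR1 (90 nM in the dispensed reagent) was pre-reduced with 400 uM NADPH for 5 min at room temperature, then incubated with compound for 15 min. After 400 uM selenite was added, NADPH fluorescence (Ex 340/Em 450 nm) was followed for 8 min.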
Giardia killer: Small Molecules that selectively kill Giardia lamblia: qHTS. Giardia lamblia trophozoite viability. activity change, % at 7.66 µM, hits read low. actives 0.15% (n = 340,000); in the data active = activity change below about -80%; inconclusive = between about -30% and that limit;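 note: parasites exposed to compound for two days anaerobically before the ATP read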
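Luminescent ATP signal served as the viability read-out, measured 15-30 min after adding ATP detection reagent to trophozoites that had been incubated with compounds for 48 hrs at 37 deg C anaerobically at 100 cells/well.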
PI4K2A inh: qHTS for small molecular inhibitors of PI4K2A. actives 0.13% (n = 420,000). activity change, negative = inhibition, % at 76.9 µM. purified PI4K2A, ADP-Glo luminescence, 1 h; active compounds read low. Phosphatidylinositol 4-kinase type 2-alpha (Homo sapiens), Q9BTU6; in the data active = activity change below about -50%; inconclusive = mostly about -30% to -49%
Target sequence (Q9BTU6 whole entry, looked up): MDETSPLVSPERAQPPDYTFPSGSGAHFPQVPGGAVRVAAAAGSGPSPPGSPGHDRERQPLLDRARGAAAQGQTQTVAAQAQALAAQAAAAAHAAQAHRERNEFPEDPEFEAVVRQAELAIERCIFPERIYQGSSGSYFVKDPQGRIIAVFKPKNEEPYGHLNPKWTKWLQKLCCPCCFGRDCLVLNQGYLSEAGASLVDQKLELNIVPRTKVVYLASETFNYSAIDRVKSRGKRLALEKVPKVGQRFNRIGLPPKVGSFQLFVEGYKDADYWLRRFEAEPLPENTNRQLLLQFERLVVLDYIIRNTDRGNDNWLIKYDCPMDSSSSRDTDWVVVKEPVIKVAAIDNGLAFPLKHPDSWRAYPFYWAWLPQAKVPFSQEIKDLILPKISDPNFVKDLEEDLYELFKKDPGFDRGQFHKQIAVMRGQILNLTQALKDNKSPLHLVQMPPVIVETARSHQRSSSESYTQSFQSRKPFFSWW
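Compounds are screened against recombinant PI4K2A using PI as substrate and ATP, the latter dispensed at 300 microM. Reactions run one hour at ambient temperature before ADP-Glo detection; full inhibition defined by wells lacking enzyme.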
Coupling enz: qHTS Assay for Inhibitors of Fructose-1,6-bisphosphate Aldolase from Giardia Lamblia: Coupling assay counterscreen; activity change, negative = inhibition, % at 58.2 µM, hits read low; AID 2472, 2010; actives 0.67% (n = 290,000); coupling enzyme system counterscreen, AmpLite Red fluorescence; in the data active = activity change below about -30%
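Fluorescence at 525 nm excitation and 598 nm emission measured inhibition of the coupled detection system without aldolase. Compounds (at 57.5 uM final) were preincubated 10 min at room temperature with coupling enzyme reagent before a 20 min substrate/AmpLite Red step.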
TrxR1 substrate: qHTS Assay for Substrates of Mammalian Selenoprotein Thioredoxin Reductase 1 (TrxR1): qHTS | actives 0.01% (n = 390,000) | Potency, µM (highest dose often 114 µM) | Thioredoxin reductase 1, cytoplasmic (Rattus norvegicus), O89049 | purified TrxR1 substrate turnover, NADPH consumption readout; note: nearly all actives have a fitted effect of over 50% in size
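Rat TrxR1, dispensed at 90 nM, was prereduced with 400 uM NADPH (final) for 5 min at ~22 deg C, then incubated with compound 15 min before 400 uM selenite. A first-read NADPH fluorescence drop versus no-compound background flagged substrates.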
Hits are given with their value; 0 = inactive; ? = inconclusive; - = no result given; ! = not confirmed by another sample; [ ] = dose if it differs, or a comment. Compounds with a hit are over-represented: about 1.5% of the library has one in this group of screens. Unless noted, calls come from the whole dose curve; as a rule, active = well fitted curve in the direction sought with a large enough effect; inconclusive = small, poorly fitted or top-dose-only effect, or another doubt; inactive = no such curve, though single readings can be large; an effect the other way counts as inactive or inconclusive.

SMILES	GALK inhibitor	rTrxR1 inhibitor	Giardia killer	PI4K2A inh	Coupling enz	TrxR1 substrate
Cc1ccc(/C=C2/NC(=O)N(c3ccccc3)C2=O)o1	0	50.1µM	0	0	0	0
CC1(OC(=O)CCc2ccccc2)C(=O)C=C2C=C(c3ccc(C#N)cc3)N(CCN3CCOCC3)C=C2C1=O (centres undefined)	0	0	0	0	-31!	0
CCn1c(SCC(=O)NCc2ccco2)nnc1-c1ccc(N(C)C)cc1	-	0	-	-	-	0
NC(=O)c1c(N)sc2c1CCC2	0	50µM	0	0	0	0
O=C1C=C(O)c2ccccc2C1=O	-	-	-	-	0	-
COc1ccc(S(=O)(=O)Cc2ccc(C(=O)N3CCOCC3)o2)cc1	0	35µM	0	0	0	0
C=C1C=C(C)n2ncc(C(=O)Nc3ccc(F)cc3F)c2N1	-	0	-	-	-	0
COc1ccc(NC(=S)Nc2cccc3cnccc23)cc1	0	0	0	0	-37	0
C(=C\c1cnc2ccccc2n1)/c1ccc2c(c1)OCO2	-	0	-	-	-	0
N=C(N)SCc1ccccn1	0	0	0	0	-80	0
CC(C)[C@H](NC(=O)OC(C)(C)C)c1nnc(S(=O)(=O)Cc2c(F)cccc2Cl)o1	0	0.71µM	0	0	0	0
OC1=C(O)c2nc3cc(C(F)(F)F)ccc3nc21	0	2µM	?	0	0	0
COc1ccc(CCNC(=O)c2ccc3nc(-c4ccco4)c(-c4ccco4)nc3c2)cc1OC	0	2.5µM	0	?	-33	0
COc1ccc(NC(=O)C2CCCN(c3nnc(C)c4c(C)n(-c5ccccc5)nc34)C2)cc1Cl (centres undefined)	-	0	-	0	-	0
O=c1[nH]c2cc3c(cc2cc1C(c1nnnn1CC1CCCO1)N1CCCCCC1)OCCO3 (centres undefined)	0	22µM	0	0	0	0
O=C(Nc1ccc(OC(F)F)cc1)c1nc(SCc2ccccc2F)ncc1Cl	-	0	-	-	-	0
CCC(=O)Oc1oc(-c2ccccc2)nc1C=Nc1ccc(C)cc1	0	0[11.4 µM]	0	0	0	0[11.4 µM]
CC1=C/C(=C(\c2cc(C)c(O)c(Br)c2)c2ccccc2S(=O)(=O)O)C=C(Br)C1=O	0	0	0	-69.4	0	0
Cc1ccccc1NC(=S)NC(=O)c1cncc(Br)c1	0	12.6µM	0	0	0	0
CCc1nc2ccc(C(=O)N3CCN(c4ccccc4)CC3)cc2nc1CC	0	0	0	0	-	0
O=C(/C=C/c1ccc([N+](=O)[O-])cc1)c1cccnc1	0	32µM	0	0	0	0
O=C(C[n+]1ccncc1)c1ccc(Br)cc1	-	0	-	-	-	0
Cc1ccc(CNC(=O)O[C@H]2CC[C@@]34CCCN3C(=O)CCC[C@H]4C2)cc1	-	-	-	0	-	-
Nc1ccc(N2CCOCC2)c(Cl)c1	0	0	0	0	0	0
COc1cccc(C2C(C(=O)/C=C/c3ccco3)=C(O)C(=O)N2CCN2CCOCC2)c1 (centres undefined)	0	10µM	0	0	-33	0
SMILES	GALK inhibitor	rTrxR1 inhibitor	Giardia killer	PI4K2A inh	Coupling enz	TrxR1 substrate
CCCS(=O)(=O)c1ncc(Cl)c(C(=O)Nc2ccc(S(=O)(=O)Nc3ncccn3)cc2)n1	0	45µM	0	0	0	0
COc1ccc(-c2cc3nc(C)cc(N)n3n2)cc1	0	0	?	-87.6	0	0
CSc1cccc(NS(=O)(=O)c2cn(C)c(C)n2)c1	-	0	-	0	-	0
CCSC1(SCC)N=C(N)C2(C#N)C(c3ccccc3)NC3=C(CCC3)C12C#N (centres undefined)	0	?	0	0	0	0
CCOc1ccc(S(=O)(=O)N(CC(=O)Nc2ccc3c(c2)OCO3)c2ccccc2)cc1	-	0	-	0	-	0
COc1cc(NC(=O)CCS(=O)(=O)c2nc(-c3cccs3)cc(C(F)(F)F)n2)cc(OC)c1OC	-	?	-	0	-	0
COc1ccc(OC)c(CN2CCN(C(=O)c3cccc4ccccc34)CC2)c1	0	0	0	0	0	0
CCC(C)NC(=O)c1ccc2nc(-c3ccco3)c(-c3ccco3)nc2c1 (centres undefined)	-	2.8µM	0	-	-	0
Cc1ccc2nc(CSc3nc(C)ccc3C#N)[nH]c2c1	0	0	-88.3	0	0	0
Cc1ccnc2c(N)cccc12	-	0	-	-	-	0
C/C(=N\O)c1ccc(OCC(=O)N2CCCCC2)cc1	-	-	-	0	-	-
O=S(=O)(Nc1cccc2cccnc12)c1ccc(Br)s1	-	-	-	-	0	-
CCOc1ccc(C(=O)CCN2CCCCCC2)cc1	0	0.25µM	0	0	0	0
CCOc1ccc2[nH]c(=O)c(C(c3nnnn3Cc3ccco3)N3CCCC(C)C3)cc2c1 (centres undefined)	0	13µM	0	0	0	0
CN(C)c1ccc(/C=C/c2ccnc3ccc(N)cc23)cc1	-	0	-	-	-	0
CCOC(=O)c1sc2ccccc2c1OC(=O)c1ccc(C)cc1	0	0	0	0	0	0
Cc1ccc(C(=O)OCC(=O)N(CC(C)C)c2c(N)n(Cc3ccccc3)c(=O)[nH]c2=O)cc1[N+](=O)[O-]	-	0	0	0	-	0
CCCN1C(=O)S/C(=C/c2ccc(N3CCOCC3)o2)C1=O	0	28µM	0	0	-48	0
CN(C)c1ccc(/C=C/c2ccnc3ccc(Br)cc23)cc1	-	0	-	-	-	0
COc1ccc(-n2nc3c(c2NC(=O)CCl)CSC3)cc1	0	14µM	0	0	0	0
Cc1ccc2c(c1)C(N1CCCC1=O)CC(c1ccco1)N2 (centres undefined)	0	0	?	-62	0	0
Oc1ccc2oc3c(c2c1/C=N/n1cnnc1)CCCC3	0	0	0	0	0	0[0.457 µM]
COc1ccccc1NC(CC(=O)c1ccccc1)C(=O)OCC(=O)c1ccc(C)cc1 (centres undefined)	0	0	0	0	0	0
O=C(O)CN1C(=O)/C(=C/c2ccc(N3CCCCC3)o2)SC1=S	0	28µM	0	0	0	0

Screening results from PubChem BioAssay.
